# In the library only some 1.4% were active in any assay of this set; here they are far more common.
# ALOX12 inh: Primary qHTS assay for inhibitors of human arachidonate 12S-lipoxygenase (ALOX12): Round 2; Potency, µM (series often up to 108 µM), without a hit: at the top dose activity change, negative = inhibition, hits mostly inhibitors; Polyunsaturated fatty acid lipoxygenase ALOX12 (Homo sapiens), P18054; 1.1% of 580,000 active; AID 1671190, 2021; purified 12hLO, xylenol orange hydroperoxide absorbance; further: potency means the concentration at half of the fitted maximal effect; on the % scale 0 is the no-effect control and ±100 the full control effect
#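 Purified human 12hLO (150 nM final) in 25 mM Hepes, 0.01% Triton X-100, pH 7.0 was preincubated 15 min at room temperature with compound. Then 40 uM arachidonic acid was added, 30 min. Hydroperoxide was read by Fe-XO absorbance ratio 573/405 nm.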
# ASM inhibitor: Inhibitors of Secretory Acid Sphingomyelinase (S-ASM): qHTS; Sphingomyelin phosphodiesterase (Homo sapiens), P17405; placental ASM, HMU-PC fluorogenic substrate, 60 min; Potency, µM (series often up to 57.5 µM), inactives show at the top dose activity change, negative = inhibition, most hits filed as inhibitors; 0.006% of 340,000 active; further: potency means the concentration at half of the fitted maximal effect
# Target sequence (P17405 47-631 limits assumed): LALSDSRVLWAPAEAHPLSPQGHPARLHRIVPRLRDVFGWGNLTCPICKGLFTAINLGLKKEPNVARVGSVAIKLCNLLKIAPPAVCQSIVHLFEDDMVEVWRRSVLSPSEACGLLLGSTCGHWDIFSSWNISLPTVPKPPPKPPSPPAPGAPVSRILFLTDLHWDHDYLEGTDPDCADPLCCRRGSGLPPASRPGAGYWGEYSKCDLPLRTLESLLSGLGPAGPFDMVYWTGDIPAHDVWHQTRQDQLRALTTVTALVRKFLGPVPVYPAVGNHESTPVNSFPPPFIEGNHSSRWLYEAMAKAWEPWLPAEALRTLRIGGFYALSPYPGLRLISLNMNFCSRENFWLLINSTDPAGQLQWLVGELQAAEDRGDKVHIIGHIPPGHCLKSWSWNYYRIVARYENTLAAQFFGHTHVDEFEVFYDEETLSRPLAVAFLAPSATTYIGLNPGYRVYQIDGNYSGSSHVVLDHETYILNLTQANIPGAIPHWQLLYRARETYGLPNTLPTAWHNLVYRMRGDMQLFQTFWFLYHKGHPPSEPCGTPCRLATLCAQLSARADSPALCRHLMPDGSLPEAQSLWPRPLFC
#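 Steps: dispense placental human ASM, pin compound, wait 10 min at room temperature, add HMU-PC0 substrate at 9 uM final, incubate 60 min at 37 °C, add stop solution raising pH to 10, read fluorescence.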
# CCT modulator: High-Throughput Screening for Modulators of Cytosolic Chaperonin Activity | activity change, % (no concentration beside the values), hits read low | 0.3% of 360,000 active | AID 651819, 2012 | purified chaperonin ATPase assay, HTRF ADP detection, 30 min; in the data active means activity change below about -30%; further: on the % scale 0 is the no-effect control and ±100 the full control effect
#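 TRiC (40 or 20 nM final, by batch activity) in 30 mM Tris pH 7.4, 100 mM KCl, 5 mM MgCl2, 1 mM DTT was treated with compound at 76 uM single dose, then 10 uM ATP, 30 min at 37 °C. ADP was read by HTRF Transcreener.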
# PINK1 modulator: A Quantitative High throughput Screen to Identify Chemical Modulators of PINK1 Expression; PINK1 immunofluorescence, high-content cytometry, 24 h; Potency, µM (doses to about 76.6 µM), without a hit: top-dose activation (PINK1 increase), usual class: activators; 0.2% of 410,000 active; active means well fitted activation curve with a large enough effect; inconclusive means small, poorly fitted or top-dose-only effect; cell line not stated here; further: potency means the concentration at half of the fitted maximal effect; % of control where 0% means no effect; nearly all actives have a fitted effect of over 65% in size
#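 Compound titrations (5 concentrations, 24 h) on a stable cell line; DMSO and CCCP controls. Endpoint: fixed-cell PINK1 immunofluorescence with mitochondrial, cell and nuclear markers, scanned by microplate cytometer.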
# p53 reactivator: qHTS assay for re-activators of p53 using a Luc reporter | H1299 p53-A138V BP100-luciferase reporter, luminescence, 24 h | Potency, µM (doses to about 92.2 µM), without a hit: at the highest dose activity change, positive = activation, hits mostly activators | 0.063% of 320,000 active | AID 504706, 2011; further: potency means the concentration at half of the fitted maximal effect; % of control where 0% means no effect; nearly all actives have a fitted effect of over 45% in size
#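 p53-null H1299 cells stably carrying temperature-sensitive p53-A138V and a BP100-luciferase reporter were pinned with compounds (4-point, 1:5 series) and held 24 hrs at 37 deg C. Luminescence was read 10 min after detection reagent.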
# Mm-Cpn inhibitor: Inhibitors of TCP-1 ring complex (TRiC) of Methanococcus maripaludis (MmCpn): qHTS. Chaperonin Mm-Cpn (Methanococcus maripaludis). purified Mm-Cpn ATPase, ADP Transcreener TR-FRET. Potency, µM (doses to about 76.9 µM), without a hit: top-dose activity, negative = inhibition, most hits filed as inhibitors. 0.031% of 330,000 active. AID 504842, 2011; further: potency means the concentration at half of the fitted maximal effect; on the % scale 0 is the no-effect control and ±100 the full control effect; nearly all actives have a fitted effect of over 80% in size
#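 Reaction buffer contained 30 mM Tris pH 7.4, 100 mM KCl, 5 mM MgCl2 and 1 mM DTT. Mm-CPN (25 nM final) hydrolysed 10 uM ATP over 30 min at 37°C; ADP was read by HTRF.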
# * = called active by the depositor; ? = inconclusive; . = no result shown; [ ] = another dose, or the depositor's remark. Unless noted, the call rests on the fitted dose curve; in most records, active means well fitted curve in the direction sought with a large enough effect; inconclusive means small, poorly fitted or top-dose-only effect, or another doubt; inactive means no such curve, though single readings can be large; an effect the other way counts as inactive or inconclusive.
SMILES,ALOX12 inh,ASM inhibitor,CCT modulator,PINK1 modulator,p53 reactivator,Mm-Cpn inhibitor
Nc1ccc(N2CCOCC2)c2nonc12,39.8µM*,-1.0%,-2.2,-1.5%,-8.3%,-14.5%
Cc1ccc2c(C)nc(Nc3nc(C)cc(-c4ccccc4)n3)nc2c1,21.4%,.,.,.,.,.
CCc1ccc(NC(=O)C(C)OC(=O)c2ccc(NS(=O)(=O)c3ccc(C)c([N+](=O)[O-])c3)cc2)cc1 (configuration not stated),?,-13.0%,-1.5,44.7µM*,20.8%,-4.6%
CC(=O)c1cccc(S(=O)(=O)Nc2cccnc2)c1,8.91µM*,-5.4%,-2.6,0.8%,-2.1%,-1.5%
Cc1ccc(C(CNc2oc(CC(C)C)nc2C#N)N2CCOCC2)cc1 (configuration not stated),-1.6%,.,.,.,.,.
CCC1c2ccsc2CCN1C(=O)CCC(=O)N1CCN(S(=O)(=O)c2ccccc2)CC1 (configuration not stated),1.6%,.,.,.,.,.
Cc1ccccc1OCC(=O)Nc1cc(C(F)(F)F)ccc1N1CCOCC1,-3.9%,.,.,.,.,.
O=C(c1ccc(Cl)cc1)N1CCC2(C1)C(=O)N(c1ccccc1)c1ccccc12 (configuration not stated),-1.7%[6.33 µM],.,.,.,.,.
O=[N+]([O-])c1cccc(NN=Nc2ccccc2)c1,15.8µM*,-11.5%,1.1,0.2%,?,-1.8%
O=C(C1CCCCC1)N1CCC2(CC1)NC(=O)N(c1cccc(F)c1)N2,1.41µM*,.,.,.,.,.
CCOC(=O)c1sc2nc(C(C)N3CCOCC3)[nH]c(=O)c2c1C (configuration not stated),-3.4%,.,.,.,.,.
CC/C=C(/C)C(=O)N1CCCC(C(=O)NCC2CC2)C1 (configuration not stated),-41.0%,.,.,.,.,.
Oc1ccc(CN2CC(CNc3ccccc3)C3(C2)CN(c2ccccc2)C3)cc1 (configuration not stated),63.1µM*,.,.,.,.,.
Cc1ccccc1S(=O)(=O)Nc1nc2ccccc2nc1N1CCc2ccccc2C1,9.1%,112.0%,-5.7,4.6%,28.2µM*,-10.5%
CCOC(=O)NC(=O)/C(C#N)=N\Nc1cccc(Cl)c1,0.398µM*,-11.2%,-3.5,15.8µM*,2.4%,0.3%
Cc1nnc(SCc2ccc(Cl)cc2)nc1/C=C/N(C)C,39.8µM*,26.6%,-1.8,2.4%,-0.3%,-0.9%
COc1ccc(C2C=C(c3ccc(Cl)cc3)Nc3nnnn32)c(OC)c1OC (configuration not stated),-0.4%,.,.,.,.,.
CSc1nc(Sc2ccccc2Cl)c2ccccc2n1,0.0%,4.5%,-76.7*,3.4%,-0.9%,-25.1%
CCC(NC(=O)NC12CC3CC(CC(C3)C1)C2)c1ccc(Cl)cc1 (configuration not stated),6.5%,.,.,.,.,.
CC(=O)Nc1cc(F)c(F)cc1NC(=O)c1cc2ccccc2oc1=O,-11.4%,.,.,.,.,.
Cc1ccccc1C(=O)NC(=S)Nc1ccccc1C(=O)O,44.7µM*,3.2%,0.7,-0.8%,12.3%,1.1%
C=CCn1c(SCc2nc3ccccc3nc2C)nnc1-c1ccoc1C,31.6µM*,-0.4%,0.2,0.3%,-5.8%,-4.6%
O=C(O)/C(=C\C=C\c1ccco1)NC(=O)c1ccccc1,1.58µM*,.,.,.,.,.
O=C(Cc1cccs1)N1CCN(c2cc(C(F)(F)F)ncn2)CC1,35.5µM*,.,.,.,.,.
COc1ccc(Cc2nc(-c3ccc(Br)o3)no2)cc1,-4.3%,.,.,.,.,.
SMILES,ALOX12 inh,ASM inhibitor,CCT modulator,PINK1 modulator,p53 reactivator,Mm-Cpn inhibitor
O=C1CC(c2ccc(O)cc2)Oc2cc(O)cc(O)c21 (configuration not stated),?,-3.4%,-3.9,2.2%,15.1%,0.5%
Cn1ncc(S(=O)(=O)Cc2ccccc2)c(Cl)c1=O,14.1µM*,3.4%,-0.1,0.6%,0.1%,-1.8%
O=c1c(-c2c(O)cc(O)c3c2O[C@H](c2ccc(O)cc2)CC3)c(-c2ccc(O)cc2)oc2cc(O)cc(O)c12,.,?,-2.4,6.8%,9.1%,35.5µM*
CCN(CC)S(=O)(=O)c1cccc(NC(=O)c2cccc(S(=O)(=O)N3CCCC3)c2)c1,0.6%,-2.0%,-55.5*,4.9%,-11.6%,-1.4%
Cc1ccc(C(=O)Nc2nnc(NC(=S)Nc3ccccc3)s2)cc1,39.8µM*,-13.5%,-1.4,3.9%,0.0%,-1.8%
CNC(=O)c1ccccc1OCc1coc(-c2ccccc2)n1,7.5%,.,.,.,.,.
CN1CCN(C(=O)c2cc3sc4ccccc4c3s2)CC1,3.6%,-5.7%,-3.1,3.6%,3.2%,-3.1%
COc1ccccc1-c1cc(NC(C)=O)c2ncc(-c3ccccc3)n2c1,?,.,-5.6,2.0%,.,.
Cc1cc(Cn2cc3c4c(cccc42)[C@H](CC(C)C)N[C@H](C(=O)NC(C)C)C3)no1,0.2%[176 µM],.,.,.,.,.
COC(=O)C1=C(C)Nc2[nH]c(=S)[nH]c(=O)c2C1c1ccc(OC)cc1 (configuration not stated),25.1µM*,-2.4%,-1.0,-1.7%,-3.0%,0.9%
Oc1ccc(/C=N/n2c(COc3ccccc3)n[nH]c2=S)c(O)c1,44.7µM*,6.0%,-1.0,-0.8%,-1.5%,2.3%
COC(=O)c1sc(N)c(C#N)c1C,4.47µM*,.,.,.,.,.
O=C1/C(=C/c2ccc(O)c([N+](=O)[O-])c2)SC(=S)N1Cc1ccccc1,-17.5%,-13.2%,2.4,31.6µM*,4.8%,1.1%
Cc1ccc2[nH]c(=O)c(CN(Cc3cccs3)Cc3nnnn3Cc3ccccc3)cc2c1,-6.3%[57.4 µM],-14.6%,-3.1,-1.9%[38.3 µM],-4.9%,-1.8%
Cc1cccc2c(C(=O)O)cc(-c3ccco3)nc12,8.91µM*,.,.,.,.,.
CCOC(=O)c1ccc(NC(=S)NCCc2ccccc2F)cc1,39.8µM*,-2.8%,-0.2,?,-1.1%,0.1%
CN1Cc2ncnc(NCCc3ccc(F)cc3)c2CN(c2ccc(Cl)cc2)C1=O,70.8µM*,.,.,.,.,.
N#Cc1ccc(OCC(=O)OCC(=O)c2ccc[nH]2)cc1,-4.3%,0.3%,-0.8,0.1%,0.7%,-2.8%
O=C(NC1CC2CCC1C2)c1ccc(I)cc1 (configuration not stated),-0.3%,.,.,.,.,.
